The source of these data is PubChem BioAssay (NCI).

This is part of a sample that, as a whole, favours compounds with a hit. Of some 79,000 tested, about 15% had one in any assay. A number with no mark means an inactive call. Calls of active or inactive are those of the source. Cut-off read from the data, not from the text of the source: active = growth inhibition above about 70%; inactive = the rest.

Assay [1] is described as follows: NCI Yeast Anticancer Drug Screen. Data for the rad50 strain (AID 155).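 Note: 0% = growth of vehicle-only cultures of the same strain.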 The conditions noted are these: S. cerevisiae rad50 strain growth inhibition; at 50.0 µM; active compounds read high. In short, it runs like this:
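Genetically altered yeast (DNA repair pathway); compound treatment; growth inhibition vs vehicle ctrl.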

Assay [2] in a line: NCI Yeast Anticancer Drug Screen. Data for the mec2-1 strain (AID 157). The note with it: S. cerevisiae mec2-1 strain, at 50.0 µM, active compounds read high. In short, it runs like this: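 Cells of the genetically defined mec2-1 yeast strain are incubated with test compound. Inhibition of growth is calculated against vehicle-treated controls.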
Assay [3] is described as follows: NCI Yeast Anticancer Drug Screen. Data for the sgs1 mgt1 strain (AID 161).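 Note: 0% = growth of cultures given vehicle only.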 The conditions noted are these: S. cerevisiae sgs1 mgt1 strain, at 50.0 µM, active compounds read high. Summed up: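 Inhibition of yeast growth, normalised to vehicle-treated controls, is reported for a strain bearing genetic alterations in DNA damage repair.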
Assay [4] is described as follows: NCI Yeast Anticancer Drug Screen. Data for the cln2 rad14 strain (AID 165).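 Note: 0% = growth equal to vehicle treated cultures.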 The conditions noted are these: S. cerevisiae cln2 rad14 strain, at 50.0 µM, active compounds read high. In short, it runs like this:
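The screen exposed genetically defined yeast (cln2 rad14) to test compounds and scored growth inhibition relative to vehicle-treated controls.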

Assay [5] in a line: NCI Yeast Anticancer Drug Screen. Data for the bub3 strain (AID 167). The note with it: S. cerevisiae bub3 mutant strain, at 50.0 µM, active compounds read high. Summed up:
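Yeast carrying a defined mutation is treated with each compound, and growth is compared with that of vehicle-exposed cells to give inhibition.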

Assay [6] can be described thus: NCI Yeast Anticancer Drug Screen. Data for the mlh1 rad18 strain (AID 175). The conditions noted are these: S. cerevisiae mlh1 rad18 strain growth inhibition; at 50.0 µM; active compounds read high. Summed up:
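Compound-treated yeast growth, normalised to vehicle controls. Strain bears defined DNA repair mutations.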

Consider `Cc1cc(=O)oc2nc(-c3ccccc3)[nH]c(=O)c12`, for which the growth inhibition in assay [1] was 0.3%; in assay [2], -10.2%; in assay [3] it was 3.2%; in assay [4], -5.4%; in assay [5], -7.15%; in assay [6], 18.3%.
Turning to `CCCCC(=O)/C=C/c1ccccc1`, the growth inhibition in assay [1] was 12.3%; in assay [2], -8.15%; in assay [3], -3.95%; in assay [4], -46.5%; in assay [5], -6.6%; in assay [6], -3.4%.
Consider `COc1ccc(C2=NC(=O)OC2(C)C)cc1`, for which the growth inhibition in assay [1] is -6.95%; in assay [2] it was -20.2%; in assay [3], -5.7%; in assay [4], -11%; in assay [5], -8.6%; in assay [6] it was -10.2%.
As to `Cc1ccccc1NC(=O)CC(=O)n1nc(-c2ccccc2)c(N=Nc2ccc([N+](=O)[O-])cc2)c1-c1ccccc1`, the growth inhibition was 46.4% in assay [1]; 10.4% in assay [2]; 56% in assay [3]; 30.9% in assay [4]; 52.8% in assay [5]; 42.9% in assay [6].
With `CCOC(=O)NN(C(=O)OCC)c1c(C)[nH]c2ccccc12`, the growth inhibition in assay [1] is 20.3%; in assay [2], 10.6%; in assay [3], 19.4%; in assay [4], -10.6%; in assay [5] it was 4.65%; in assay [6], 24.5%.
As to `COc1cc(OC)c(C2c3cc4c(cc3OC(N3CCCC3)C2C)OCO4)c(OC)c1` (stereo not given), the growth inhibition was 17.1% in assay [1]; -11.8% in assay [2]; 2.45% in assay [3]; 18% in assay [4]; -5.1% in assay [5]; -1.4% in assay [6].
`c1ccc(N2CCN(c3ccccc3)C2)cc1`: the growth inhibition was -33.8% in assay [1]; -13.3% in assay [2]; -12.8% in assay [3]; 8.65% in assay [4]; 9.1% in assay [5]; 11.5% in assay [6].
`NC(=O)C(O)(c1ccc(Br)cc1)C(Cl)Cl` (stereo not given): the growth inhibition is 4.65% in assay [1]; 3.05% in assay [2]; -5.55% in assay [3]; 9.05% in assay [4]; 11.6% in assay [5]; 5.95% in assay [6].
Regarding `COC(=O)n1oc2c(Br)cc(Br)cc2c1=O`, the growth inhibition in assay [1] was -4.15%; in assay [2] it was -10.4%; in assay [3], 1.45%; in assay [4], -6.85%; in assay [5], -0.2%; in assay [6] it was 0.8%.
Take `CCCCNC(C)(C)CSS(=O)(=O)O`: the growth inhibition in assay [1] is -12.9%; in assay [2], -23.3%; in assay [3] it was -22.2%; in assay [4], -59.8%; in assay [5], 4.1%; in assay [6], -14.6%.
For the compound `N#Cc1[nH]c(=O)n(-c2ccc(Cl)cc2)c1N`, the growth inhibition in assay [1] is -30.1%; in assay [2] it was -58.6%; in assay [3] it was -19%; in assay [4], -11.3%; in assay [5] it was -12.4%; in assay [6], -33%.
In the case of `CCCCOC(=O)NC(=O)c1cc2ccc(N(CC)CC)cc2oc1=O`, the growth inhibition is -10.5% in assay [1]; 3.5% in assay [2]; 8.7% in assay [3]; 3.4% in assay [4]; 5.4% in assay [5]; 4.2% in assay [6].
Regarding `C#CCN(CC#C)C(=O)Nc1ccc(Cl)cc1`, the growth inhibition was -33.5% in assay [1]; -21.4% in assay [2]; -11.2% in assay [3]; -47% in assay [4]; -16.2% in assay [5]; 3.45% in assay [6].
In the case of `COc1ccc2c(=O)cc[nH]c2c1OC`, the growth inhibition in assay [1] is -13.9%; in assay [2], -16.4%; in assay [3], -8.2%; in assay [4], -23.9%; in assay [5] it was 9.1%; in assay [6], 4.85%.
Regarding `C=CCC(CNC(C)=O)(C1=CCCCC1)c1ccccc1` (stereo not given), the growth inhibition was 1.95% in assay [1]; 13% in assay [2]; 13.1% in assay [3]; 19.8% in assay [4]; 17.1% in assay [5]; 12.7% in assay [6].
Turning to `CC(=O)/C=C(\c1ccccc1)c1c(O)c2ccccc2oc1=O`, the growth inhibition in assay [1] was -2%; in assay [2], 9.15%; in assay [3] it was 4.45%; in assay [4], 7.2%; in assay [5], 3.85%; in assay [6], 6.15%.
In the case of `COC(=O)c1ccccc1NC(=O)c1ccccc1C(=O)O`, the growth inhibition in assay [1] is 6.4%; in assay [2], 41%; in assay [3] it was 35%; in assay [4], -6.55%; in assay [5], 28.5%; in assay [6], 37.2%.
Regarding `CN1CCN(CC2C(=O)C3CCC2C3)CC1` (stereo not given), the growth inhibition was 4.6% in assay [1]; -20.4% in assay [2]; -18.4% in assay [3]; -7.85% in assay [4]; -22.7% in assay [5]; -10.3% in assay [6].
For the compound `O=C(c1ccccc1)c1nc2c(Cl)ccc(Cl)c2cc1C(Br)Br`, the growth inhibition was 37.1% in assay [1]; 20.8% in assay [2]; 44% in assay [3]; 45.2% in assay [4]; 38.1% in assay [5]; 44.1% in assay [6].
Consider `COc1ccc(C2=CCCCc3cc(O)c(OC)cc32)cc1`, for which the growth inhibition is 93.9% (active) in assay [1]; 96.7% (active) in assay [2]; 97.2% (active) in assay [3]; 79.8% (active) in assay [4]; 98.1% (active) in assay [5]; 97.2% (active) in assay [6].
